Sampled rows, rich in hits. Any-hit rate of the full collection: about 2%.
GSTO1 inh – inhibitors of recombinant GSTO1, primary screen, counter-screen for RBBP9 inhibitor project, biochemical, fluorescence polarization | Glutathione S-transferase omega-1 (Homo sapiens), P78417 | activity-based probe fluorescence polarization | inhibition, % at 5.96 µM | actives 1.1% (n = 300,000);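 active = inhibition above the campaign mean inhibition plus 3 SD, cut at about 35% in these data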;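 note: 0% = GSTO1-1 with DMSO and 100% = wells lacking GSTO1-1 enzyme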
Target sequence (P78417 whole entry, looked up): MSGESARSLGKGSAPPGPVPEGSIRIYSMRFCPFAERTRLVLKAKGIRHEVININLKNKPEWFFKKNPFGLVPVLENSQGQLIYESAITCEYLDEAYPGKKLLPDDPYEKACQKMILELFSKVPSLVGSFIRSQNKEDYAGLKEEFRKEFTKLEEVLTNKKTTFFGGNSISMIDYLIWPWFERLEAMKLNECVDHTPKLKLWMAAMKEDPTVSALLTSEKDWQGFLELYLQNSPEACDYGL
PREPL inh – PREPL enzyme inhibitors, primary screen, biochemical, fluorescence polarization; inhibition, % at 5.96 µM; actives 0.68% (n = 320,000); recombinant PREPL, fluorescence polarization activity-based probe; Prolyl endopeptidase-like (Homo sapiens), Q4J6C6; AID 2751, 2010; in the data active = inhibition above about 43%;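 note: 0% = enzyme with DMSO and 100% = wells lacking enzyme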
LYPLA2 counter – LYPLA2 inhibitors, primary screen, counter-screen for PME1 inhibitor project, biochemical, fluorescence polarization, FP-Rh probe ABPP; actives 0.38% (n = 320,000); Acyl-protein thioesterase 2 (Homo sapiens), O95372; AID 2177, 2009; inhibition, % at 5.9 µM; recombinant LYPLA2;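 active = inhibition above the screen-wide mean plus 3 SD, limit set per campaign, cut at about 26% in these data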;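 note: 0% = LYPLA2 with DMSO and 100% = wells lacking LYPLA2 enzyme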
Target sequence (O95372 whole entry, looked up): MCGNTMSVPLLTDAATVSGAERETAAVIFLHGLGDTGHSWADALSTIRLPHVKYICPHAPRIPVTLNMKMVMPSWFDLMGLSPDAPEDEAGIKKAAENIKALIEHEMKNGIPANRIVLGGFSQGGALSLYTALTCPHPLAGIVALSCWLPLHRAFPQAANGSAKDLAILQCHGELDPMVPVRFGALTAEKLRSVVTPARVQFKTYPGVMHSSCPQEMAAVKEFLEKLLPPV
Fam108B counter – mouse Fam108B serine hydrolase inhibitors, primary screen, counter-screen for RBBP9 inhibitor project, biochemical, fluorescence polarization; actives 0.33% (n = 300,000); recombinant Fam108B, FP-Rh probe fluorescence polarization; inhibition, % at 9.51 µM; AID 1947, 2009;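 active = inhibition above the screen mean inhibition plus 3 SD, computed separately per campaign, cut at about 18% in these data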;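 note: inhibitors lower polarization as less probe binds the enzyme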
LYPLA1 counter – LYPLA1 inhibitors, primary screen, counter-screen for PME1 inhibitor project, biochemical, fluorescence polarization, FP-Rh probe ABPP | Acyl-protein thioesterase 1 (Homo sapiens), O75608 | recombinant LYPLA1 | inhibition, % at 5.9 µM | actives 0.16% (n = 320,000) | AID 2174, 2009;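 active = inhibition above the mean of all tested compounds plus 3 SD, set per campaign, cut at about 14% in these data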;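 note: inhibitors block serine hydrolase probe labeling of LYPLA1 so polarization falls; 0% = enzyme with DMSO and 100% = wells lacking LYPLA1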
PME-1 inh – PME-1 inhibitors via competitive probe labeling, primary screen, biochemical, fluorescence polarization, FP-Rh probe, HTS; actives 0.53% (n = 320,000); inhibition, % at 5.9 µM; Protein phosphatase methylesterase 1 (Homo sapiens), Q9Y570; recombinant PME-1;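 active = inhibition above the campaign mean of all compounds plus 3 SD, cut at about 26% in these data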;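 note: competitive labeling of PME-1 active site by serine hydrolase directed probe; 0% = PME-1 with DMSO and 100% = wells lacking PME-1 enzyme; inhibitors block probe labeling so polarization falls and inhibition rises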
The depositor's hits bear a star; . = no result shown.

SMILES | GSTO1 inh | PREPL inh | LYPLA2 counter | Fam108B counter | LYPLA1 counter | PME-1 inh
Nn1cnnc1N/N=C/c1ccc(F)cc1 | 18.3 | 2.9 | -1.4 | -3.7 | -0.7 | 3.0
Clc1cccc(/C=N/Nc2nc(Cl)nc3ccccc23)c1 | -11.5 | 46.4* | 6.5 | -5.4 | -3.4 | 1.2
Oc1[nH]c2ccccc2c1N=Nc1nc2ccccc2s1 | -78.3 | 6.8 | 7.7 | 5.3 | 2.9 | 29.4*
CN(c1ccccc1)c1ccc(/C=N/NC(=O)CC#N)cc1 | 0.7 | 50.3* | 3.9 | 2.7 | -1.1 | 1.3
N#CC1=C(N)C(C#N)(C#N)C(c2ccncc2)C2CN(C(=O)OCc3ccccc3)CC=C12 (centres undefined) | 9.6 | 26.7 | 12.6 | 1.1 | 5.7 | 31.4*
C=CC[C@@H](CC(=O)OC(C)(C)C)C(=O)OC[C@@H]1CCCN1C(=O)[C@@H](CC=C)CC(=O)N(CCO)Cc1ccccc1 | . | 13.7 | . | . | . | .
Cc1cc2cc(CNC(=O)c3cc4ccccc4o3)ccc2n1C | -9.2 | 65.0* | 5.0 | 5.3 | 1.5 | 3.4
Cc1cc2cc(CNC(=O)COc3ccccc3)ccc2n1C | 3.5 | 51.5* | 8.2 | 8.8 | 6.8 | 8.5
Clc1ccc(-c2noc3c2-c2nc(Cc4cccc5ccccc45)sc2CC3)cc1 | 2.6 | -7.7 | -2.1 | -2.5 | -4.0 | -2.5
Cc1ccc(NC(=O)C/C(N)=N/OC(=O)Nc2ccc(C)c(Cl)c2)cc1 | . | 2.9 | 0.5 | . | -5.1 | 2.3
O=C1c2ccccc2C(=O)C1c1ccc(Br)cc1 | 2.5 | 1.3 | -1.2 | 4.4 | -2.7 | 0.9
CCC(C(=O)NC(C)(C)C)N(Cc1ccco1)C(=O)CNS(=O)(=O)c1ccc(OC)cc1 (centres undefined) | 3.0 | 16.4 | 0.2 | 0.3 | 1.0 | 0.6
CN1CCN(c2ccc(NC(=O)c3ccc(-c4ccc(Br)cc4)o3)cc2)CC1 | 12.5 | 34.5 | -3.4 | 16.2 | 0.9 | 29.6*
CC1CCCN(C(=O)c2ccc3c(c2)OCO3)C1 (centres undefined) | -5.3 | 1.5 | -4.3 | 2.9 | 1.6 | -2.0
Cc1n[nH]c(C)c1S(=O)(=O)N(C)Cc1ccco1 | . | 0.1 | 5.9 | . | -1.6 | -1.1
Cc1c(C(=O)OC/C(O)=C(\C#N)c2nc3ccccc3[nH]2)oc2ccccc12 | 15.4 | 1.8 | -13.1 | -2.9 | -9.3 | 31.5*
Cc1cc(C(=O)C(C)Cl)c(C)n1Cc1ccco1 (centres undefined) | 80.8* | -7.2 | 5.3 | 0.0 | -0.7 | 1.5
CCCCN(CCCC)CCNC(=O)c1cn(CC)c2ccc(S(=O)(=O)N3CCc4ccccc4C3)cc2c1=O | -3.6 | 11.8 | 2.9 | 7.1 | -1.7 | 58.7*
Cc1ccccc1Cn1nnc2c1C(=O)c1ccccc1C2=O | 38.3* | 9.0 | 2.0 | 4.4 | 3.4 | 5.5
Cc1ccc(NCC(=O)c2ccccc2)cc1Cl | 3.9 | 6.8 | 4.4 | -1.6 | 5.6 | 0.1
Cc1[nH]n(-c2ccccc2)c(=O)c1C(C[N+](=O)[O-])c1ccc(F)cc1 (centres undefined) | 58.9* | 9.2 | -0.5 | 0.2 | -0.3 | 5.0
COc1cccc(Cn2nnc3c(=O)[nH]c(C4CCCN(C(=O)c5ccccc5Cl)C4)nc32)c1 (centres undefined) | 3.7 | -0.5 | -0.8 | -5.3 | 2.4 | 57.6*
C/C(=C\c1ccccc1)CN1CCN(C(C)C)C(CCO)C1 (centres undefined) | 11.1 | 3.7 | -0.1 | 2.4 | 3.1 | 1.1
CCCCN(CCCC)CCNC(=O)c1cn(C)c2ccc(S(=O)(=O)N(C)C3CCCCC3)cc2c1=O | 4.7 | 2.0 | 0.3 | -4.4 | 0.7 | 66.2*
COc1ccc(-c2nc(NC(=O)c3[nH]c(C)c(C(C)=O)c3C)sc2C)cc1 | -35.5 | 20.9 | -1.7 | 15.8 | -6.5 | 46.8*
Cc1ccccc1Nc1c([N+](=O)[O-])cncc1[N+](=O)[O-] | 3.7 | -0.4 | 1.3 | 1.5 | -0.9 | 3.9
O=C(Nc1nc(-c2ccccn2)cs1)c1ccc(Cl)s1 | 44.5* | 9.4 | 2.5 | -12.5 | -4.3 | -8.4
CC(C)c1onc(C(=O)NC2CCCCC2)c1[N+](=O)[O-] | 36.9* | 8.2 | 3.3 | 0.1 | 1.7 | 1.4
CCNc1ccccc(C(=O)/C=C/c2ccc3c(c2)OCO3)c1=O | 43.7* | 18.5 | 1.7 | 5.6 | 3.5 | 3.3
CCCCc1cc(=O)oc2cc(C)cc(OCC(=O)O)c12 | -14.0 | 2.5 | -3.7 | 2.2 | 0.4 | -3.0
